Compound activity as filed in PubChem.
USP30 inh: blocks human USP30 ubiquitin-rhodamine cleavage; Q70CQ3; purified USP30, Ub-rhodamine cleavage fluorescence; inhibition, % at 25 µM; 5.3% of 47,000 active
USP28 inh: blocks human USP28 ubiquitin-rhodamine cleavage. purified USP28, Ub-rhodamine cleavage fluorescence, 30 min. 3% of 47,000 active. Q96RU2. inhibition, % at 25 µM
USP8 block: human USP8 deubiquitinase inhibition; P40818; purified USP8, Ub-rhodamine cleavage fluorescence, 30 min; inhibition, % at 20 µM; 4.2% of 47,000 active; AID 1645853
USP10 inh: inhibitors of human USP10 deubiquitinase; Q14694; purified USP10, Ub-rhodamine fluorescence, 60 min; inhibition, % at 20 µM; 1.1% of 47,000 active; AID 1645856
Target sequence (Q14694 whole entry, looked up): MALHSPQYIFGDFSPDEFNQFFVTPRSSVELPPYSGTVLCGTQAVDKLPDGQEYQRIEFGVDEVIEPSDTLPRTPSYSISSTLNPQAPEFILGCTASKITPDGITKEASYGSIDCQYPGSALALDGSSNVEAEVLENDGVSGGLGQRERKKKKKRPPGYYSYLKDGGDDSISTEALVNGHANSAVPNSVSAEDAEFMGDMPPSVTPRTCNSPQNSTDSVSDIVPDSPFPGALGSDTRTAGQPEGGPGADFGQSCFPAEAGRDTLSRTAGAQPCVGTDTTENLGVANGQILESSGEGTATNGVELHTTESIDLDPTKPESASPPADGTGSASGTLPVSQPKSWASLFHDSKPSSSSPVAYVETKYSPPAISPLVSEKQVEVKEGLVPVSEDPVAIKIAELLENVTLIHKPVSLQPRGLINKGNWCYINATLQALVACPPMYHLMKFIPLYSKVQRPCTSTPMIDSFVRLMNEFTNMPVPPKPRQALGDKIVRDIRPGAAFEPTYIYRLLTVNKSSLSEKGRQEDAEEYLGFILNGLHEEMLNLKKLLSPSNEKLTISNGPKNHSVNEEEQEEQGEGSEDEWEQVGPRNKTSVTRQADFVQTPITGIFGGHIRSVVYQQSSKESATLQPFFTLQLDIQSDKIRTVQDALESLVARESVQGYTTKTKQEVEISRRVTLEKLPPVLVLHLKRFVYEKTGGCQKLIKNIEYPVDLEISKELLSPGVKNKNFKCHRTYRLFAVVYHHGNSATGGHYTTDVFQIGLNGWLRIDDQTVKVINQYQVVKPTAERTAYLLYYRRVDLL
USP17 block: blocks human USP17 ubiquitin-rhodamine cleavage. 6.5% of 47,000 active. inhibition, % at 50 µM. purified USP17, Ub-rhodamine cleavage fluorescence, 3 h. A8MUK1
Starred values were filed as active, the others as inactive; i = inactive; x = no result shown. An excerpt weighted towards active compounds, which were near 13% of everything screened. Rule as the data show it: active = inhibition above about 30%; inactive = the rest.

SMILES	USP30 inh	USP28 inh	USP8 block	USP10 inh	USP17 block
O=C(C1CCC1)N1CCn2ncnc2C1	26.2	13.0	14.9	2.3	26.6
O=C(NCc1ccc(Cl)cc1)C1CCN(c2cncnc2N2CCCC2)CC1	-49.1	1.6	-21.2	-8.1	-30.9
Cc1ccccc1NC(=O)C1CCCN(S(=O)(=O)Cc2ccc(F)cc2)C1 (stereo not drawn)	24.1	0.2	8.3	10.0	10.2
NC(=O)C1(N2CCCCC2)CCN(CC(=O)Nc2cc(Cl)ccc2Cl)CC1	30.2*	5.8	14.9	-3.6	11.9
Cc1sc(NC(=O)c2ccc3ccccc3n2)nc1-c1ccc(F)cc1	-157.2	-36.0	8.8	-9.7	35.1*
Cc1ccc(S(=O)(=O)N2CCN(CC(=O)Nc3ccc4[nH]c(=O)[nH]c4c3)CC2)cc1	10.7	3.5	-24.2	0.0	-5.2
COc1ncccc1C(=O)N1CCOCC1c1cc(=O)[nH]c(C)n1 (stereo not drawn)	-6.6	0.0	6.9	0.9	4.7
COc1ccc(C(=O)CSc2nnc(-c3cccnc3)n2-c2ccccc2)cc1	51.7*	-0.2	7.9	1.4	41.6*
CCOC(=O)C1CCN(C(=O)c2ccc3c(c2)NC(=O)C2CCCN32)CC1 (stereo not drawn)	11.3	11.7	92.9*	4.8	73.2*
COc1ccc(CCNCc2cc3c(C)nn(-c4ccccc4)c3[nH]c2=O)cc1OC	7.8	11.6	-53.3	3.6	21.6
Cc1cc(=O)oc2cc(NC(=O)c3ccc4c(=O)n5c(nc4c3)CCCC5)ccc12	-2.8	4.8	-2.9	2.4	3.5
Cc1ccc(NC(=O)CC(c2ccc(F)cc2)N2Cc3ccccc3C2=O)nc1 (stereo not drawn)	11.1	16.3	16.7	0.4	0.6
C[C@@H]1C(=O)OC2[C@H](O)C34[C@H]5C[C@@H](C(C)(C)C)C36[C@@H](OC(=O)[C@@H]6O)O[C@@]4(C(=O)O5)[C@]21O (stereo partly drawn)	19.3	6.4	-0.2	3.1	7.9
c1cncc(-c2nc(Nc3ccc4c(c3)OCCCO4)c3ccccc3n2)c1	-13.6	6.1	0.9	-5.3	40.1*
CC(NC(=O)C1(c2ccc(F)cc2)CCCC1)c1nc2ccccc2[nH]1 (stereo not drawn)	-23.2	-3.5	0.9	0.0	-13.4
COc1cc(OC)c(N(C)S(=O)(=O)c2cccc(C(=O)OCC(=O)c3ccc([N+](=O)[O-])cc3)c2)cc1Cl	-29.4	-2.4	-12.6	-3.1	1.3
O=C(Nc1ccc(-c2nccs2)cc1)C1CCN(c2nc3ccccc3o2)CC1	-0.2	11.2	12.4	11.4	-3.6
O=S(=O)(NNc1nc2ccccc2nc1C(F)(F)F)c1ccc(Br)cc1	36.4*	12.0	-28.7	15.7	12.7
CC(CCc1ccccc1)NC(=O)c1cnn2c3c(cnc12)CCCC3 (stereo not drawn)	-5.5	-9.6	-13.4	-2.0	7.0
O=C(Nc1ccc(CN2CCOCC2)cc1)c1cccc(Br)c1	5.4	38.1*	-7.9	-0.7	-4.2
Cc1ccc(NC(=O)Cn2c(=O)n(CCC(=O)NCCc3ccccc3)c(=O)c3ccccc32)cc1C	13.4	0.0	23.1	31.8*	11.2
Cc1ccc(OCC(=O)Nc2ccc3c(c2)CN(C(=O)c2ccco2)CC3)cc1	43.3*	50.2*	33.0*	16.5	51.3*
O=c1c2[nH]c3ccccc3c2ncn1CCc1ccccc1	26.4	0.8	18.4	6.5	12.5
COc1ccc(C(=O)Nc2ccccc2C(=O)NCc2ccccc2)cc1	91.7*	23.4	16.0	7.0	15.7
NS(=O)(=O)c1ccc(CCNC(=O)CSc2nc3ccccc3c(=O)n2CCC(=O)N2CCN(c3ccccc3)CC2)cc1	11.2	1.9	20.1	8.6	6.1
SMILES	USP30 inh	USP28 inh	USP8 block	USP10 inh	USP17 block
COc1ccc(CNC(=O)c2ccc(-c3nnc(-c4ccccc4)o3)cc2)cc1OC	41.9*	9.9	13.8	-1.8	25.3
Cc1cc(N2CCN(c3ncccn3)CC2)nc2ccc(NC(=O)c3ccco3)cc12	57.5*	67.9*	29.1	-4.0	67.2*
Cc1ccccc1OCC(=O)Nc1ccc2c(c1)CN(C(=O)c1ccco1)CC2	25.6	36.8*	0.0	7.5	21.5
COC(=O)c1ccc(C(=O)OC)c(NC(=O)c2nn(-c3ccccc3)c(=O)cc2OC)c1	14.2	2.2	1.5	2.3	36.8*
COc1ccc(-n2c(/C=C/c3cccc4ccccc34)nc3ccccc3c2=O)cc1	8.8	2.9	-5.8	5.9	-9.1
O=C(CSc1ccc2nnc(-c3cccc(F)c3)n2n1)c1ccccc1	-22.0	-11.2	-8.1	-1.7	30.4*
Cc1ccc(C(C(=O)NC2CCCCC2)N(C(=O)CCCC(=O)Nc2ccccn2)c2ccc(C)cc2C)cc1 (stereo not drawn)	26.7	5.1	-3.2	2.4	48.6*
O=C(CCc1ccccc1)N1CCN(c2nc3c(F)cc(F)cc3s2)CC1	35.2*	18.6	17.6	5.1	16.1
CC1=C(c2ccc(F)cc2)S(=O)(=O)NC1=NCC(=O)Nc1ccc(F)cc1	52.2*	-0.9	6.0	1.2	0.1
CCOCCCn1c(SCC(=O)Nc2ccccc2C(F)(F)F)nc2ccccc2c1=O	55.4*	18.3	0.3	3.0	44.1*
C/C=C(\Cl)C1=CC(=O)[C@]23C[C@H]2C(C)(C)O[C@]3(O)C1=O	i	-75.3	-335.0	-7.7	-62.3
CC(=O)N1CCc2cc(S(=O)(=O)NCc3ccc(C)cc3)ccc21	0.0	-2.0	1.8	2.4	56.9*
CCn1cc2c(n1)c(=O)n(Cc1ccccc1)c(=O)n2CC(=O)Nc1ccc(C(C)C)cc1	29.3	0.7	71.2*	23.5	40.2*
CC1=C(c2ccc(F)cc2)S(=O)(=O)NC1=NCC(=O)Nc1cccc(F)c1	57.8*	16.5	7.3	0.9	40.7*
CCOc1ccc(NC(=O)COC(=O)c2n[nH]c3ccccc23)cc1	16.1	3.1	-111.5	0.0	-14.0
COc1ccccc1CNC(=O)c1ccc(CSc2nc3ccncc3n2Cc2ccccc2)cc1	55.7*	30.6*	-9.6	-3.5	40.4*
CCN(CC)c1ccc(NC(=O)c2cnn3c(C(F)F)cc(-c4ccc(OC)cc4)nc23)cc1	13.6	11.2	10.9	3.3	15.7
Fc1ccc(Nc2ncnc3c(-c4ccccc4)noc23)cc1	46.0*	6.3	5.8	4.8	43.7*
O=C(NCc1cccc(Cl)c1)c1sc2ncccc2c1-n1cccc1	-56.7	31.5*	-51.8	0.2	16.4
O=C(Cn1c(=O)c2c(ncn2C2CCCC2)n(Cc2ccccc2)c1=O)NCCc1ccc(F)cc1	-57.7	-18.5	19.2	-7.4	-1.1
CC(C)c1cc(C(=O)N2C[C@@H]3OCC(=O)N(CCc4ccccc4)[C@H]3C2)n(C)n1	2.3	-2.3	-4.9	-1.5	-2.8
COc1ccc(-c2nc(-c3cccc(-c4ccn[nH]4)c3)no2)cc1F	-37.8	-11.3	-9.1	-3.2	8.5
CCn1cc(C(=O)Nc2ccc3ccccc3c2)c(=O)c2ccc(C)nc21	-97.9	-12.7	-8.3	-6.4	32.7*
COc1ccc(S(=O)(=O)N2CCCC2)cc1C(=O)NCc1ccc2c(c1)OCO2	25.2	34.8*	3.5	2.2	4.8
CCn1c(CN2CCCC(c3nc(-c4cccnc4)n[nH]3)C2)nc2ccccc21 (stereo not drawn)	-20.3	70.6*	-170.0	-3.7	-42.0
